High-throughput results from PubChem.
This is a sample that favours compounds with a hit; in the whole collection about 19% have one here.
IL-1B inflam inh: qHTS for Inhibitors of Inflammasome Signaling: IL-1-beta AlphaLISA Primary Screen | AID 743279, 2014 | 360,000 tested, 4.7% active | activity change, % at 57.5 µM | THP-1 LPS/ATP IL-1B secretion, AlphaLISA, 16 h; stronger effect = lower value; in the data active means activity change below about -50%; inconclusive means mostly about -30% to -49%
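Secreted IL-1B measured by AlphaLISA bead assay after 16 h compound exposure of THP-1 cells; compounds (final up to 57.5 uM) added 1 h before LPS (250 ng/mL) and ATP (1.25 mM) stimulation; lower signal means less secretion.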
DT40 TDP1 CPT: qHTS for Inhibitors of human tyrosyl-DNA phosphodiesterase 1 (TDP1): qHTS in cells in presence of CPT | 420,000 tested, 12% active | chicken DT40 Tdp1-/-;hTDP1 cells + 20 nM CPT, ATP luminescence, 48 h | Potency, µM (doses to about 46.2 µM), usual class: inhibitors; further: nearly all actives have a fitted effect of over 55% in size
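Chicken DT40 Tdp1-/- cells stably complemented with human TDP1 were seeded at 400 cells/well in medium containing 20 nM camptothecin, exposed to pin-transferred compounds, and grown at 37 °C for at least 48 hr. Viability was read as ATP luminescence.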
HT1080 IDH1KD tx: qHTS for induction of synthetic lethality in tumor cells producing 2HG: qHTS for the HT-1080-IDH1KD cell line. 360,000 tested, 2% active. AID 686971, 2013. Potency, µM (series often up to 46.1 µM), most hits filed as cytotoxic. HT-1080 IDH1 knockdown viability, ATP luminescence, 48 h
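HT-1080-IDH1KD cells (IDH1 knocked down), 750/well in RPMI with 5% FBS, treated with compound 48 h at 37 degrees C. Viability by CellTiter-Glo luminescence, normalised to DMSO and no-cell wells; concentration-response curves classed.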
HT1080NT lethal: qHTS for induction of synthetic lethality in tumor cells producing 2HG: qHTS for the HT-1080-NT fibrosarcoma cell line; HT-1080-NT fibrosarcoma viability, CellTiter-Glo ATP luminescence, 48 h; Potency, µM (highest dose often 46.1 µM), usual class: cytotoxic; 360,000 tested, 1.6% active;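 further: NT is the 2HG producing partner of a matched IDH1 knockdown line; nearly all actives have a fitted effect of over 55% in size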
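Read-out is CellTiter-Glo luminescence after 10 minutes at room temperature, following 48 hours' compound treatment of HT-1080-NT cells (750 cells/well, RPMI, 5% FBS, 37 degrees C).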
ELG1 repair inh: qHTS screen for small molecules that inhibit ELG1-dependent DNA repair in human embryonic kidney (HEK293T) cells expressing luciferase-tagged ELG1; HEK293T ELG1-luciferase reporter, luminescence, 16 h; DNA damage induced by 5-fluorouridine; Potency, µM (highest dose often 46.1 µM), hits mostly inhibitors; 330,000 tested, 2.3% active; AID 504467, 2011; further: nearly all actives have a fitted effect of over 55% in size
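Overnight (16 hr) co-exposure of 2,000 cells/well to 5-fluorouridine and compound at 37 °C preceded detection. Luciferase was quantified via ONE-Glo luminescence; loss of signal denotes inhibition.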
DT40 TDP1 no CPT: qHTS for Inhibitors of human tyrosyl-DNA phosphodiesterase 1 (TDP1): qHTS in cells in absence of CPT. DT40 Tdp1-/- hTDP1 cells, no CPT, ATP luminescence, 48 h. Potency, µM (titrated, usually from 46.2 µM), actives largely listed as inhibitors. 420,000 tested, 15% active. AID 686978, 2013; further: nearly all actives have a fitted effect of over 55% in size
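Chicken DT40 Tdp1-/- cells stably complemented with human TDP1 were seeded at 400 cells/well with DMSO in place of 20 nM camptothecin. After compound pinning, cells grew at least 48 hr at 37 °C; viability read by CellTiter-Glo luminescence.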
A number is an active result; . = inactive; ? = inconclusive; / = not tested or not shown; [ ] = another dose, or the depositor's remark. Unless noted, the call rests on the fitted dose curve; in most records, active means well fitted curve in the direction sought with a large enough effect; inconclusive means small, poorly fitted or top-dose-only effect, or another doubt; inactive means no such curve, though single readings can be large; an effect the other way counts as inactive or inconclusive.

SMILES | IL-1B inflam inh | DT40 TDP1 CPT | HT1080 IDH1KD tx | HT1080NT lethal | ELG1 repair inh | DT40 TDP1 no CPT
COc1cccc(NC(=S)NNC(=O)c2c([N+](=O)[O-])c(C)nn2C)c1 | . | ? | 7.9µM | ? | . | ?
COc1ccccc1NC(=O)Nc1ccccc1Br | . | 18.4µM | . | . | . | ?
COc1cccc(OC)c1C(=O)NNS(=O)(=O)c1ccc2ccccc2c1 | . | . | . | . | . | .
COc1ccc(/C(C#N)=C/c2c(-c3ccc(Cl)cc3)nc3c(C)cccn23)cc1 | . | ? | . | . | . | 18µM
CCCNC(=O)C1(C)CCCN(Cc2ccc(Cl)cc2)C1 (stereo unspecified) | . | ? | . | . | / | ?
O=C(CCNS(=O)(=O)c1ccc2c(c1)CCN2C(=O)C1CC1)N1CCN(c2ccc(F)cc2)CC1 | / | 3.26µM | / | / | / | 9.2µM
Cc1ccc(CCNC(=O)CCc2cn(Cc3ccccc3C)c3ccccc23)cc1 | / | 18µM | / | / | / | 16µM
COCCN1C(=O)N(c2cccc(C)c2)C(=O)C1CC(=O)Nc1cc(OC)cc(OC)c1 (stereo unspecified) | . | . | . | . | . | .
COC(=O)C[C@H]1C[C@H]2c3cc(NC(=O)Nc4ccc(F)cc4)ccc3O[C@H]2[C@@H](CO)O1 | . | . | . | . | / | ?
CCCC(=O)NCC1(N(C)C)CCCCC1 | / | . | / | / | / | ?
Cc1cn([C@H]2C[C@H](O)[C@@H](COS(=O)(=O)O)O2)c(=O)[nH]c1=O | . | 3.7µM | . | . | . | 1.6µM
CCN1C[C@@H]2[C@@H]3C(=O)N(Cc4ccccc4)C(=O)[C@@H]3[C@](Cc3ccccc3)(C1=O)N2C(=O)c1ccc(C(F)(F)F)cc1 | . | . | . | . | / | .
Cc1ccc(Sc2ccc([N+](=O)[O-])cc2[N+](=O)[O-])nc1 | -187.5 | 2.59µM | 23.1µM | 16.4µM | . | 2.91µM
Nc1ccccc1SCc1c(Cl)cccc1Cl | . | ? | . | . | . | .
Cc1cc(C(=O)COC(=O)c2ccc(N)c([N+](=O)[O-])c2)c(C)n1-c1ccc2c(c1)OCO2 | . | 9.2µM | ? | . | . | 5.8µM
COCCN(C)C(=O)c1cnn(-c2ncc3c(n2)-c2ccccc2CCC3)c1C1CC1 | / | . | / | / | / | .
CCc1ccc(CN(C)C(=O)C2CCC(=O)N(Cc3ccccn3)C2)cc1 (stereo unspecified) | . | . | . | . | . | .
COc1cc(C(=O)Nc2nc(-c3ccc(C)cc3)cs2)ccc1OCC(=O)N1CCOCC1 | . | 23.1µM | . | . | 20.6µM | 20.6µM
CC(NC(=O)c1cc2ccccc2oc1=O)c1ccccc1 (stereo unspecified) | . | . | . | . | . | .
Cc1oc2cc3oc(=O)c(CCC(=O)NCCc4ccccc4F)c(C)c3cc2c1C | / | 23µM | / | / | / | 23µM
Cc1nccn1-c1ccc(C=O)cc1 | . | . | . | . | . | .
CC(=O)Nc1ccc(S(=O)(=O)Nc2ccc3c(c2)OCCO3)cc1Cl | . | ? | ? | . | ? | 7.3µM
O=C(O)c1ccccc1C(=O)Nc1ccc(Nc2ccc([N+](=O)[O-])cc2[N+](=O)[O-])cc1 | . | . | . | . | . | .
Cc1cc(OCCn2cc(/C(N)=N/O)c3ccccc32)ccc1Cl | . | 25.9µM | ? | ? | . | ?
COc1ccc(Cn2c(CCC(=O)Nc3cc(OC)c(OC)c(OC)c3)nc3cccnc32)cc1 | / | 16µM | / | / | / | ?
COc1ccc(CCN2CCCC(CN(C)Cc3cc(OC)c(OC)c(OC)c3)C2)cc1 (stereo unspecified) | . | 21µM | ? | . | . | 16µM
